Source: PubChem BioAssay (NCI)
Several values for one entry are separate records, joined by “and”; a condition that tells them apart may be missing. Identical values can stand only once. This is part of a sample that, as a whole, favours compounds with a hit. Of some 79,000 tested, about 15% had one in any assay. Unmarked numbers belong to inactive results. Activity calls are given as the source filed them. Rule as the data show it: active = growth inhibition above about 70%; inactive = the rest.

Experiments:
[1] = NCI Yeast Anticancer Drug Screen. Data for the rad50 strain (AID 155);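 also: 0% = growth of vehicle-only cultures of the same strain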; conditions: S. cerevisiae rad50 strain growth inhibition, stronger effect = higher value; at 50.0 µM unless noted
Method in brief: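 Yeast carrying a defined DNA repair defect were exposed to test compounds, and growth was compared with vehicle-treated controls to give percent inhibition.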

[2] = NCI Yeast Anticancer Drug Screen. Data for the mec2-1 strain (AID 157); conditions: S. cerevisiae mec2-1 strain, stronger effect = higher value; at 50.0 µM unless noted
Method in brief: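 Yeast mec2-1 mutant treated with compound. Readout: growth inhibition vs vehicle controls.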

[3] = NCI Yeast Anticancer Drug Screen. Data for the sgs1 mgt1 strain (AID 161);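 also: 0% = growth of cultures given vehicle only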; conditions: S. cerevisiae sgs1 mgt1 strain, stronger effect = higher value; at 50.0 µM unless noted
Method in brief: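 Genetically altered yeast, compound exposure, growth inhibition relative to vehicle.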

[4] = NCI Yeast Anticancer Drug Screen. Data for the cln2 rad14 strain (AID 165);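 also: 0% = growth equal to vehicle treated cultures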; conditions: S. cerevisiae cln2 rad14 strain, stronger effect = higher value; at 50.0 µM unless noted
Method in brief: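 cln2 rad14 yeast strain; compound exposure; growth inhibition read vs vehicle controls.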

[5] = NCI Yeast Anticancer Drug Screen. Data for the bub3 strain (AID 167); conditions: S. cerevisiae bub3 mutant strain, stronger effect = higher value; at 50.0 µM unless noted
Method in brief: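 Compounds were applied to a genetically altered yeast strain carrying a cell-cycle control defect. Growth inhibition was scored against vehicle-treated controls.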

[6] = NCI Yeast Anticancer Drug Screen. Data for the mlh1 rad18 strain (AID 175); conditions: S. cerevisiae mlh1 rad18 strain growth inhibition, stronger effect = higher value; at 50.0 µM unless noted
Method in brief: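 Yeast w/ defined DNA-repair lesions; compound exposure; growth vs vehicle controls → % inhibition.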

| Compound | growth inhibition [1] | growth inhibition [2] | growth inhibition [3] | growth inhibition [4] | growth inhibition [5] | growth inhibition [6] |
| --- | --- | --- | --- | --- | --- | --- |
| COc1cc(C2c3cc4c(cc3[C@H](OCCN(C)C)[C@@H]3COC(=O)C23)OCO4)cc(OC)c1O (some centres undefined) | 83.2% (active) | 87.7% (active) | 83.3% (active) | 67.8% | 78.2% (active) | 82.6% (active) |
| COC(=O)C1(CC(=O)c2c(C)[nH]c3ccccc23)NC(=S)NC(=O)C1C#N (centres undefined) | -6.35% | 14.7% | -21.1% | -5.15% | -11.1% | 26.4% |
| c1ccc2nc(CCC3CCCCN3)ccc2c1 (centres undefined) | 7.2% | 7.5% | -9.7% | -14.2% | -2.1% | 17.1% |
| COc1cc(OCc2ccc3oc(=O)c(-c4ccccc4)nc3c2)cc(OC)c1OC | 16.6% | 1% | 2.2% | 7.75% | 19.2% | 9.25% |
| CCCOC(=O)C1C(c2ccc(OC)cc2)NC(c2ccc(OC)cc2)C(C(=O)OCCC)S1(=O)=O (centres undefined) | -39.5% | -2.8% | -21.6% | -5% | -19.4% | -14.3% |
| Nc1ccc(S(=O)(=O)CCS(=O)(=O)c2ccc(N)cc2)cc1 | 5.65% | -4.5% | 0.55% | -25.1% | 4.45% | 0.8% |
| O=C(Nc1ccc(F)cc1)N1CCOCC1 | 1.65% | -25% | 4.3% | 9.6% | 6.8% | -9.4% |
| C(=Nc1cccnc1)c1ccc(C=Nc2cccnc2)cc1 | 21.9% | 37.5% | 30.3% | 25.1% | 33.8% | 33% |
| Cc1ccc(OC(=O)Oc2ccc(C)cc2)cc1 | 18.8% | 1.9% | 4.35% | -6.9% | 7.05% | 18% |
| COc1ccc(/C=N/NC(=O)c2ccccc2)c(OC)c1 | 17.1% | 0% | 6.65% | 17.7% | 28.2% | 9.3% |
| Cc1c(Cl)cccc1NC(=O)C(C)NCC(C)C (centres undefined) | -4.4% | -0.2% | -6.05% | -11.7% | 14.8% | -19.6% |
| CC1CCC2(OC1)OC1CC3C4CC=C5CC(O)CCC5(C)C4CCC3(C)C1C2C (centres undefined) | 21.8% and 13.3% | 16.9% and -23.6% | -1.5% and 3.2% | -3.95% and 4% | 1.35% and 14.8% | 32.9% and 15.3% |
| NC(=S)C(=S)N=Cc1c(O)c2ccccc2oc1=O | 39.3% | 29.9% | 63.1% | 18.9% | 23.1% | 40.5% |
| O=c1c2ccccc2oc2c(Cl)cc(Cl)cc12 | -0.95% | -0.05% | 9.35% | -10.3% | -6.5% | 0.8% |
| CC(=O)NNc1nc(C)c(C(/C=C/c2ccc(Cl)cc2)=N/NC(=O)C[N+](C)(C)C)s1 | 15.1% | 7.25% | 9.15% | 21.8% | 21.4% | -0.25% |
| Fc1ccc2c(c1)-c1ccccc1C2 | -0.1% | -14.6% | -2.65% | 4.95% | -0.95% | -19.6% |
| O=C1CC(Br)C(c2ccccc2)(c2ccccc2)O1 (centres undefined) | 32.2% | 9.4% | 33.6% | 46.3% | 14.2% | 32% |
| Cn1cnc([N+](=O)[O-])c1Sc1nc2cc(Cl)c(F)cc2[nH]1 | -35.6% | -27.9% | -31.9% | 8.5% | -25.1% | -29.4% |
| CC1=C(CCC(=O)O)C(=O)C(CCC(=O)O)C(C)(C)C1 (centres undefined) | 19.4% | 7.45% | 13.2% | 56.6% | 4.6% | 8.15% |
| O=C(CC(=O)Nc1ccccc1Cl)NNC(c1cc(N=Nc2ccc(Br)cc2)ccc1O)P(O)O (centres undefined) | 1.8% | 0.3% | 16.6% | 13.4% | -8.25% | -2.35% |
| Cc1ccccc1NC(=O)C(=O)CC(=O)c1sc(-n2nc(-c3ccccc3)cc2-c2ccccc2)nc1C | 12.3% | -4.3% | 5.45% | 16.4% | 2.05% | -17.8% |
| O=C(OCc1ccccc1)ON1C(=O)C2C3C=CC(C3)C2C1=O (centres undefined) | -26.4% | -54.2% | 12.5% | -9.1% | -19% | 5.05% |

| Compound | growth inhibition [1] | growth inhibition [2] | growth inhibition [3] | growth inhibition [4] | growth inhibition [5] | growth inhibition [6] |
| --- | --- | --- | --- | --- | --- | --- |
| COc1ccc(C2c3cc4c(cc3C(O)C3CCC(=O)N23)OCO4)cc1 (centres undefined) | -31.6% | 3.3% | -17.2% | -1.25% | -7.4% | -15.1% |
| COC(=O)C1=CO[C@@H](OC2OC(CO)C(O)C(O)C2O)[C@H]2[C@@H]1C=C[C@@]21C=C([C@H](C)OC(=O)/C=C/c2ccc(OC3OC(CO)C(O)C(O)C3O)cc2)C(=O)O1 (some centres undefined) | -18.4% | -18.6% | -20.1% | -6.15% | 2.65% | -20.1% |
| CCOC(=O)c1sc2c(c1OC(=O)c1ccc(OC)cc1)c(=O)n(-c1ccccc1)c(=S)n2-c1ccccc1 | 39.5% | 9.65% | 23.4% | 17.5% | 31% | 38.4% |
| CN(C)c1ccc(/C=N/Nc2nc3ccccc3c(=O)n2-c2ccccc2)cc1 | -3.05% | -16.1% | 6.55% | 17.9% | 26.1% | -3.7% |
| O=C1C(N2CCCCC2)=C(c2ccccc2)c2ccccc21 | 5.1% | 7.5% | -3.6% | -28.9% | 17.1% | -10.2% |
| C[n+]1ccc2ccccc2c1 | 6.9% and -7.2% | 0.55% and 5.3% | 21.2% and 1.15% | -36.8% and -2.25% | 3.05% and -6.5% | 9.6% and 10.4% |
| CC1CC(C)OC(C(Br)CBr)O1 (centres undefined) | 5.05% | -10.9% | -4.8% | 15% | -13.9% | 12.1% |
| COc1ccc(OC)c(/C=N\NC(=O)N/N=C/c2cc(OC)ccc2OC)c1 | -9.4% | -20.6% | 11.3% | -2.05% | 22.8% | -3.9% |
| O=C(N/N=C/c1ccc(Cl)cc1)c1cccc([N+](=O)[O-])c1 | -1.5% | 7.7% | -3.6% | 4.25% | 8.35% | -5.7% |
| O=c1[nH]c(Br)nc2c(N3CCCCC3)c[nH]c12 | 12.7% | -0.45% | -7.2% | 4.35% | -3.05% | 11.6% |
| CN1C(=O)/C(=C2\SC(=O)N(CN3CCOCC3)C2=O)c2ccccc21 | -6.1% | -32.9% | -40% | -7.55% | -39% | 2.35% |
| O=c1c(O)c(-c2cc(O)c(O)c(O)c2)oc2cc(O)cc(O)c12 | 13.7% | -21.1% | 7.55% | 1.1% | 14.5% | -8.55% |
| Cc1[nH]c(=O)cc2c1[nH]c1ccccc12 | -0.4% | -6.7% | -0.15% | -44.2% | 1.3% | -1.05% |
| CC(Oc1ccccc1)C(=O)NC(=S)Nc1cccc2ccccc12 (centres undefined) | -10.2% | -3.5% | -3.35% | -19.6% | 20.9% | 4.85% |
| CC1=NN(C(=O)Nc2ccc(Cl)cc2)C(=O)C2CCC(=O)N12 (centres undefined) | 2.6% | 0.6% | 1.1% | 2.7% | -0.45% | 27% |
| Cc1cccc(C)c1NC(=O)Nc1ccccc1C(N)=O | 4.85% | 22.8% | 35.5% | -6.75% | 17.1% | -17.4% |
| O=C(Nc1ccc(F)cc1)c1ccc([N+](=O)[O-])cc1 | 0.5% | -1% | 36.1% | -9.6% | 19% | 8.15% |
| CN1C(C)(C)CC(=O)C(Br)C1(C)C (centres undefined) | -37.8% | -45% | -33.8% | -6.2% | -6.75% | -29.4% |
| Cn1c(O)c(N=NC(=O)Cc2c[nH]c3ccccc23)c2ccccc21 | -6.95% | -3.75% | 4.8% | -7.05% | -2.2% | -19.1% |
| OC1COC(OCc2ccccc2)C(O)C1O (centres undefined) | -16.4% and -2.85% | -25.7% and -19.6% | -18.1% and -11.5% | -18.2% and -46.3% | 2.25% and 6% | -3.4% and -12.2% |
| Cc1nc(C(Cl)(Cl)Cl)[nH]c(=O)c1SCCO | 12.8% | -15.7% | -9.05% | 10.1% | -2.4% | -6.35% |
| CCOc1c(N=Nc2ccc(Cl)cc2Cl)c(C)nn1C(=S)SC | 41.4% | 16.1% | 25.9% | 15.5% | -0.45% | 19.6% |
